Compound activity deposited in PubChem by National Center for Advancing Translational Sciences (NCATS).
MCF10A rereplic: induces DNA re-replication in MCF 10a normal breast cells; MCF 10A DNA re-replication, Hoechst nuclear intensity, 48 h; Potency, µM (highest dose often 46.1 µM), hits mostly activators; hit rate 2.9% among 350,000; AID 624296; note: nearly all actives have a fitted effect of over 50% in size
SW480 rereplic: induces DNA re-replication in SW480 colon adenocarcinoma cells | AID 624297 | hit rate 1.8% among 340,000 | Potency, µM (top dose mostly 46.1 µM), actives largely listed as activators | SW480 DNA re-replication, Hoechst DNA content imaging, 48 h; note: nearly all actives have a fitted effect of over 55% in size
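Image-based DNA-content assay: after two days of treatment, nuclei were labelled with the DNA dye Hoechst and imaged, and hits were compounds raising the count of nuclei showing high fluorescence intensity.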
IL1B secr inh: inhibitors of inflammasome signaling (IL-1 beta secretion). THP-1 LPS/ATP IL-1B secretion, AlphaLISA, 16 h; hits give low values. activity change, % at 57.5 µM. hit rate 4.7% among 360,000; in the data active = activity change below about -50%; inconclusive = mostly about -30% to -49%
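Secreted IL-1B measured by AlphaLISA bead assay after 16 h compound exposure of THP-1 cells; compounds (final up to 57.5 uM) added 1 h before LPS (250 ng/mL) and ATP (1.25 mM) stimulation; lower signal means less secretion.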
KB-V1 cytotox: kills drug-selected multidrug resistant KB-V1 cells. KB-V1 MDR cells viability, CellTiter-Glo, 72 h. Potency, µM (top dose mostly 46.1 µM), most hits filed as cytotoxic. hit rate 3.4% among 400,000; note: nearly all actives have a fitted effect of over 60% in size
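KB-V1 cells (P-gp-expressing MDR subline of KB-3-1) in phenol-red-free DMEM with 10% FBS were exposed to library compounds over a concentration series for 72 h at 37 degrees C. Viability read by CellTiter-Glo luminescence; concentration-effect curves fitted after normalization.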
KB-3-1 cytotox: KB-3-1 parental cell cytotoxicity. KB-3-1 viability, CellTiter-Glo ATP luminescence, 72 h. Potency, µM (highest dose often 46.1 µM), usual class: cytotoxic. hit rate 1.4% among 400,000; note: nearly all actives have a fitted effect of over 60% in size
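Parental KB-3-1 adenocarcinoma cells in phenol-red-free DMEM with 10% FBS were pin-treated with compounds at several concentrations, incubated 72 h at 37 °C, and viability read by CellTiter-Glo luminescence; concentration-effect curves were fitted after normalization.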
Hits are given with their value; - = inactive; ? = inconclusive; . = not tested or not shown; [ ] = dose if it differs, or a comment. Rows were chosen to be rich in hits. Some 9.9% of all compounds tested hit in one or more screens of this group. Unless noted, calls come from the whole dose curve; as a rule, active = well fitted curve in the direction sought with a large enough effect; inconclusive = small, poorly fitted or top-dose-only effect, or another doubt; inactive = no such curve, though single readings can be large; an effect the other way counts as inactive or inconclusive.

SMILES	MCF10A rereplic	SW480 rereplic	IL1B secr inh	KB-V1 cytotox	KB-3-1 cytotox
O=C(NC1(C(F)(F)F)NC(=O)N(c2ccc(F)cc2)C1=O)c1cccs1 (centres undefined)	-	?	-	?	-
CNS(=O)(=O)c1cnccc1N1CCN(c2cccc(C(F)(F)F)c2)CC1	-	-	-	?	-
O=C(c1ccc(-c2cccc(Cl)c2)o1)N1CCN(c2ccc([N+](=O)[O-])cc2)CC1	-	-	-	-	-
Cc1c(N(C)S(=O)(=O)c2ccc(Cl)c(C(=O)N3CCC(C(N)=O)CC3)c2)c(=O)n(-c2ccccc2)n1C	-	6.51µM	-	-	-
COc1ccc(CCNC(=O)c2cc3c(=O)n4ccccc4nc3n(CCN3CCOCC3)c2=N)cc1	21µM	23µM	-	-	-
Cn1nc(C(F)(F)F)c2cc(NC(=O)OCc3ccc(F)cc3)sc21	?	-	-87	?	-
N=c1n(CC(=O)c2ccc([N+](=O)[O-])cc2)c2ccccc2n1Cc1ccc(Cl)cc1	-	-	-	-	-
O=C(Cn1nnc(-c2ccccc2NC(=O)c2ccccc2)n1)Nc1ccc2c(c1)OCCO2	?	-	-	-	?
C=CCn1c2ccccc2c2nnc(SCCCn3c(=O)[nH]c4ccccc43)nc21	21µM	-[9.22 µM]	-79	?	?
CN(C)c1cc[n+](CC(=O)Nc2ccc(Cl)cc2)cc1	-	-	-51.1	-	3.66µM
Cc1nnc(Sc2cc(NCCCO)c([N+](=O)[O-])c3nonc23)s1	-	-	-105.3	-	-
Cc1nc2c3ccccc3nc(NNC(=O)CCC(=O)N3CCN(c4cc(Cl)ccc4C)CC3)n2n1	.	.	.	-	-
CC[n+]1cccc(-c2nc3ccccc3s2)c1	-	-	-	-	?
COc1ccc(/C=N/NC(=S)Nc2ccccc2[N+](=O)[O-])cc1O	?	?	-	12µM	?
Cc1ccc(/C=C2\SC(N3CCN(C(c4ccccc4)c4ccccc4)CC3)=NC2=O)o1	-	-	?	?	?
COc1ccc(-c2csc3ncnc(N4CCN(c5ccccc5Cl)CC4)c23)cc1	18µM	?	-	?	?
COc1cccc(CNC(=O)CN(C)S(=O)(=O)c2cccc3cccnc23)c1	-	-	-	-	-
Cc1ccc(C(=O)CSc2nnnn2-c2ccccc2)o1	0.41µM	-	-	-	-
CC(C)=C1SC(N2CCN(c3ccc(Cl)cc3)CC2)=NC1=O	-	-	-60	?	-
Cc1ccc(SCC(=O)N2c3ccccc3Sc3ccccc32)cc1	7.3µM	-	-	-	-
Nc1nc2ccc(Cl)cc2cc1C(=O)NCCc1c[nH]c2ccccc12	.	.	-	-	9.2µM
Cc1ccccc1NC(=O)Cn1nnc(C(=O)NCc2cccs2)c1N	.	.	.	-	3.3µM
O=C(/C=C/c1ccc(Cl)cc1)NC(=S)Nc1ccc(CN2CCOCC2)cc1	20.6µM	-	-	-	-
CCOc1ccc(NC(=O)CCC(=O)NNC(=O)Nc2ccc(Cl)cc2)cc1	-	-	-	-	-
COc1ccc(-n2nc3c(N4CCC(C(=O)NCC(C)c5ccccc5)CC4)nnc(C)c3c2C)cc1 (centres undefined)	?	?	-96	-	-
SMILES	MCF10A rereplic	SW480 rereplic	IL1B secr inh	KB-V1 cytotox	KB-3-1 cytotox
Cc1cccc(NC(=O)CCSc2nnc(Cc3ccccc3)o2)c1	-	-	-	15µM	-
O=C(NCCc1nc2ccccc2n1CCO)C1CCCCC1	.	.	.	-	?
CCCCNc1c(-c2cccnc2)nc2nc(C)cc(C)n12	.	.	-	?	-
Cc1cccc(Nc2ncnc3c2cnn3C)c1	-	-	-	-	-
Cc1nn(Cc2c(Cl)cccc2Cl)c(C)c1NC(=O)c1cn(-c2ccccc2)nc1-c1ccccc1	4.5µM	8.2µM	-	9.2µM	8.2µM
CCCCC[C@@H]1C=C(C(=O)O)[C@H](c2cccc(C)c2)N1S(=O)(=O)c1ccc(C)cc1	-	-[9.22 µM]	-	-	-
CCOC(=O)c1ccc(N2C(=O)c3n[nH]c(C)c3C2c2ccc(CC)cc2)cc1 (centres undefined)	.	.	.	-	-
NC(=NCCc1ccccc1)NC(=O)c1cc(Cl)ccc1O	?	20.6µM	-	?	?
Nc1[nH]c(=O)nc2c1ncn2C1OC(CO)C(O)C1O (centres undefined)	.	.	.	-	-
CC1CCc2c(sc(NC(=O)c3ccccc3C(=O)O)c2C#N)C1 (centres undefined)	-	?	-	-	-
Cc1nn(C)c(Oc2ccccc2)c1CCNS(=O)(=O)c1ccc(Cl)cc1	-	-	?	18µM	?
COC(=O)c1sc2nc(SCc3ccccc3C)n(N)c(=O)c2c1C	-	-	-	-	-
C=CCn1c(SCC(=O)Nc2cccc(S(N)(=O)=O)c2)nc2sc(C)c(C)c2c1=O	-	-	-61	23µM	-
CN(C(=O)N1CCN(S(=O)(=O)c2ccccc2)CC1)c1ccccc1	-	-	?	-	-
COCCCNC(=O)c1ccc(-n2nc(C(F)(F)F)cc2-c2cccs2)cc1	-	-	?	?	-
Cn1nc([N+](=O)[O-])nc1Oc1ccc(C(C)(C)C)cc1	?	-	-	15µM	-
Cc1ccc(-c2oc3ncnc(N)c3c2-c2ccc(C)cc2)cc1	-	-	-	-	-
CCOC(=O)C1=C(C)N=c2s/c(=C\c3ccc(O)c([N+](=O)[O-])c3)c(=O)n2C1c1ccccc1OC (centres undefined)	?	-	-	?	?
COc1ccc(NC(=O)Nc2nc3c(s2)CCCC3)cc1	-	-	-52.4	-	-
Cc1ccc(/C=N/NC(=O)c2cc(-c3cccnc3)nc3ccccc23)cc1	23.1µM	2.59µM	-	2.91µM	2.91µM
CCOC(=O)c1ccc(NC(=O)Nc2ccc3c(c2)OCCO3)cc1	-	-	?	15µM	?
O=C(COC(=O)c1c2c(nc3ccccc13)CCN(Cc1ccccc1)C2)Nc1c(F)cccc1F	?	-	-	18µM	-
CCN(CC)S(=O)(=O)c1cccc(C(=O)N[C@H](C(=O)Nc2nc3ccc(F)cc3s2)C(C)C)c1	?	?	-	5.8µM	15µM
COCCN(C(=O)CSc1n[nH]c(-c2ccccc2)n1)c1c(N)n(CC(C)C)c(=O)[nH]c1=O	-	-	-	-	-
CC(=O)Nc1cccc(Oc2ncnc3scc(-c4ccccc4)c23)c1	?	-	-53	?	-
CCc1c(C)c2ccccc2[nH]c1=O	.	.	.	2.3µM	4.1µM
O=C(CC1S/C(=N/N=C2CCCCCC2)NC1=O)Nc1ccc(Br)cc1F (centres undefined)	-	-	-	-	-
